Data published in ChEMBL document CHEMBL3988442, “University of Dundee, Small-Polar-MMV Screening Library” (2021).
For part of these data: Entries with a potency or affinity are not part of this list.

Key:
Design in all cases: scale not given: direction of the effect not stated beside the values
[1] = target: Protein translocase subunit SecA (Escherichia coli (strain K12)) (UniProt P10408); test: Assay to Identify E. coli SecA ATPase Inhibitors; assay type: functional; conditions: 30 µM
[2] = target: T1, Ubiquitin-activating enzyme e1, putative (Leishmania donovani (strain BPK282A1)) (UniProt E9BSI1); test: Leishmania donovani Ubiquitin Activating Enzyme (LdE1); assay type: functional; conditions: 30 µM
T1 sequence (whole entry): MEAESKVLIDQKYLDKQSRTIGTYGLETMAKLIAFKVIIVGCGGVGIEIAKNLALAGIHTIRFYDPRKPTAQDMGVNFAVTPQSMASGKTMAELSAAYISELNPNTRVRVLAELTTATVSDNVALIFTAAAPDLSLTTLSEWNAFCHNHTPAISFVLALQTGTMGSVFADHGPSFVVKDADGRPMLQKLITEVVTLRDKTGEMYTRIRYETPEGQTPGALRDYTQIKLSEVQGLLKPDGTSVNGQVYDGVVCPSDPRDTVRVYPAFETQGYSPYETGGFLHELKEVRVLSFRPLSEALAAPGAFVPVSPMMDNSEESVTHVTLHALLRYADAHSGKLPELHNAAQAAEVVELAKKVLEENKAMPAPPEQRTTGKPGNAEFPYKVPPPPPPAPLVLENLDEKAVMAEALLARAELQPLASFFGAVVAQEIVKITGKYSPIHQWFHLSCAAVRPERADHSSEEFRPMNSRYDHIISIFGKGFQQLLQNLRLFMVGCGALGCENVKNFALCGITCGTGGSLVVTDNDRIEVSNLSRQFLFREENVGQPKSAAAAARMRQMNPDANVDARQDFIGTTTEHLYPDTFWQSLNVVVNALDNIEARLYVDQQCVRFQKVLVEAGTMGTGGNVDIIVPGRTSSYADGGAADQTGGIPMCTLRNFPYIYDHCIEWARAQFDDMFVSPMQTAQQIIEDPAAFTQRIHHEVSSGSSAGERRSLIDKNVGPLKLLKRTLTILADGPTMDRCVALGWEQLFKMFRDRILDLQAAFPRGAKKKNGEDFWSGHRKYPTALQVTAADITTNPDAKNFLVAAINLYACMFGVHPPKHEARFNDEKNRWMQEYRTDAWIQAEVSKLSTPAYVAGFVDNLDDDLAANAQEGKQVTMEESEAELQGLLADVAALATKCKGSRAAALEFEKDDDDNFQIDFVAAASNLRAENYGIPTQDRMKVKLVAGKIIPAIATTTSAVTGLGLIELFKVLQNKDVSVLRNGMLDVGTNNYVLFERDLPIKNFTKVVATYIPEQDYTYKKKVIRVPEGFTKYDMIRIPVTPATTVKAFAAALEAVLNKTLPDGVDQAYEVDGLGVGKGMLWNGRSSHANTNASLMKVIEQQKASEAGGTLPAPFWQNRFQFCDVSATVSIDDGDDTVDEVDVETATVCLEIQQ

[3] = target: T2, Aspartate--tRNA(Asp/Asn) ligase (Mycobacterium tuberculosis (strain ATCC 25618 / H37Rv)) (UniProt P9WFW3); test: Assay for Asp RNA synthetase-1 from Mycobacterium tuberculosis; assay type: functional; conditions: 30 µM; note: in the data most compounds retested in dose-response had high values
T2 sequence (whole entry): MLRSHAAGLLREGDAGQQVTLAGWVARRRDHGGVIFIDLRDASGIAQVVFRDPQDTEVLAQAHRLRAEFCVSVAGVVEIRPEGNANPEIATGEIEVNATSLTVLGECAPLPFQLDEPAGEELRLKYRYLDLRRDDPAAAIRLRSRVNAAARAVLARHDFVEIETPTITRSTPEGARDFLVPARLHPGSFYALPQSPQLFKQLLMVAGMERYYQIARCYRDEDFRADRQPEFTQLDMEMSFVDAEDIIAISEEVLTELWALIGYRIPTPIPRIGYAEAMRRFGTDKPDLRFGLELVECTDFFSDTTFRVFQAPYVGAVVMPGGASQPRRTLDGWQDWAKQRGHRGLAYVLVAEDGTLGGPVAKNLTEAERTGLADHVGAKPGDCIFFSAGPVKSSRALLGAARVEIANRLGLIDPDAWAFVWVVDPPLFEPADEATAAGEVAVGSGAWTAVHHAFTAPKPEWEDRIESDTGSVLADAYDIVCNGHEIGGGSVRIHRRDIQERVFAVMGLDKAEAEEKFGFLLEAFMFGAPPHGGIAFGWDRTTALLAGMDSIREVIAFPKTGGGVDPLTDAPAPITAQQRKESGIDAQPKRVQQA

[4] = target: AMP-activated protein kinase, AMPK (Homo sapiens) (UniProt P54646+O43741+P54619+Q9UGJ0+Q9Y478+Q13131+Q9UGI9); test: AMP-dependent Kinase enzyme assay. An in vitro enzyme assay that detects ADP turnover that is directly proportional to AMPK activity. This uses naive AMPK that is activated during the assay with MK-8722; assay type: functional; conditions: 30 µM
[5] = target: Sialic acid-binding Ig-like lectin 9 (Homo sapiens) (UniProt Q9Y336); test: Hs-Siglec9 ALPHAscreen SOP 20170721; conditions: 10 µM
Sequence of Sialic acid-binding Ig-like lectin 9 (Homo sapiens) (Q9Y336 whole entry): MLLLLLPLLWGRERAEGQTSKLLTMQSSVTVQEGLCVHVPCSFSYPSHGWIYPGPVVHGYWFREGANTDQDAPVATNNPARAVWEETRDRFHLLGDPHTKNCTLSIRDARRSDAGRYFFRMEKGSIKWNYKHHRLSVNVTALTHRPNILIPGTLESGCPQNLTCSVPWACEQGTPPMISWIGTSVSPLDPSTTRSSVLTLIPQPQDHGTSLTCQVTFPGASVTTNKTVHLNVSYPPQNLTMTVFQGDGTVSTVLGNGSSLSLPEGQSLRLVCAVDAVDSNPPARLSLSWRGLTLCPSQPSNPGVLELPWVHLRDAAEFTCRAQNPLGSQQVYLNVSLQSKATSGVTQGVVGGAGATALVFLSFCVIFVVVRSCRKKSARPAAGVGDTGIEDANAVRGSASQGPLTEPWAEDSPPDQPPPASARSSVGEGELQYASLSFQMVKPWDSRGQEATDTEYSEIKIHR

[6] = system: Trypanosoma cruzi; test: Trypanosoma cruzi phosphomannomutase and mannose-1-phosphate guanylyltransferase assay; assay type: functional; conditions: 10 µM
[7] = target: T3, Arginase-2, mitochondrial (Homo sapiens) (UniProt P78540); test: in vitro enzyme assay to detect the production of urea directly proportional to the activity of Arginase II; assay type: functional; conditions: 33.3 µM; note: in the data most compounds retested in dose-response had high values
T3 sequence (whole entry): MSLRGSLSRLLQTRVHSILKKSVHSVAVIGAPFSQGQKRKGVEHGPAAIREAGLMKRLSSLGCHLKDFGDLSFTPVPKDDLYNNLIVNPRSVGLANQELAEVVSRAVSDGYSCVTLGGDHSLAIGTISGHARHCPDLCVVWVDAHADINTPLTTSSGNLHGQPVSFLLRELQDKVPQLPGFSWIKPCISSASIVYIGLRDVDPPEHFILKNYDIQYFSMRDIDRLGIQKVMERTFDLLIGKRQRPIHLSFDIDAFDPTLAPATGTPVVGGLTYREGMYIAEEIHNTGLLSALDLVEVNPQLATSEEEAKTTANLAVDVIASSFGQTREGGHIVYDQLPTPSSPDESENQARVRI

[8] = target: T4, Proteasome subunit beta (Trypanosoma cruzi) (UniProt O96673); test: Trypanosoma cruzi proteasome chymotrypsin-like activity (TcProtChymo) assay.; note: in the data most compounds retested in dose-response had high values; assay type: functional; conditions: 9.37 µM
T4 sequence (whole entry): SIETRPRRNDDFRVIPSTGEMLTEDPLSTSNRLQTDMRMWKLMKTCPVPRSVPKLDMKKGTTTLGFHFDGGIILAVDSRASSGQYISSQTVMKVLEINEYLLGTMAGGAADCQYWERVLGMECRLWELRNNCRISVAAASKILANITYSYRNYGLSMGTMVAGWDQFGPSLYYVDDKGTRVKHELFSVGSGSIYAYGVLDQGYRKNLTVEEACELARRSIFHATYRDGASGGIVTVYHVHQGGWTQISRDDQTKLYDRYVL

[9] = organism: Homo sapiens; test: To identify inhibition of the IFN signalling (Jak-Stat) pathway via expression of an eGFP reporter gene under the control of an IFN-stimulated response element (ISRE) containing MxA promoter.; assay type: functional; conditions: 30 µM
[10] = target: Shiga toxin 2 (Escherichia coli O157:H7) (UniProt P09385+P09386); test: E. coli 0.157:H7 Shiga Toxin SOP - stx2 screening assay; assay type: functional; conditions: 30 µM
[11] = target: T5, Tyrosyl-tRNA synthetase, putative (Trypanosoma cruzi (strain CL Brener)) (UniProt Q4DSP6); test: Trypanosoma cruzi tyrosyl tRNA synthetase (TcYRS) _High Tyrosine SOP; assay type: functional; conditions: 30 µM; note: in the data most compounds retested in dose-response had high values
T5 sequence (whole entry): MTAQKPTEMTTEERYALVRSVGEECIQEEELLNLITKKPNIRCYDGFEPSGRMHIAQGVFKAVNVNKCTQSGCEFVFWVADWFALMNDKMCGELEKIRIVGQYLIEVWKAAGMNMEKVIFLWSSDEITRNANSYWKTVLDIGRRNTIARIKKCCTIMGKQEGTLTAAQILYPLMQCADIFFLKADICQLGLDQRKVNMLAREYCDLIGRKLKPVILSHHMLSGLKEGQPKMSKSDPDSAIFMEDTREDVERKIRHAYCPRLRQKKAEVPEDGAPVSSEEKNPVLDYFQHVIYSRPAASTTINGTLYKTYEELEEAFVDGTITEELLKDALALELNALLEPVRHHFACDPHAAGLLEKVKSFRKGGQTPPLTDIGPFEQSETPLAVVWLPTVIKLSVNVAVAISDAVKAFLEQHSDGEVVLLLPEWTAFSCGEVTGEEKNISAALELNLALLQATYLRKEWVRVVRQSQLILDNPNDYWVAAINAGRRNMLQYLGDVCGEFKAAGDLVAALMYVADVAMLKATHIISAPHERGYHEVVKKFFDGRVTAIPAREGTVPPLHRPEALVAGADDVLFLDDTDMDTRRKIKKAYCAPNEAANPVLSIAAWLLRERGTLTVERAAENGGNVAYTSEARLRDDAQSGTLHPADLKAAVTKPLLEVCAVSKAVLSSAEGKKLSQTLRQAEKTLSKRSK

[12] = target: T5, Tyrosyl-tRNA synthetase, putative (Trypanosoma cruzi (strain CL Brener)); test: Trypanosoma cruzi tyrosyl tRNA synthetase (TcYRS) SOP; assay type: functional; conditions: 30 µM
[13] = target: Chromo domain-containing protein 1 (Saccharomyces cerevisiae (strain ATCC 204508 / S288c) (Baker's yeast)) (UniProt P32657); test: ScCHD-1 Enzyme Inhibition Assay; assay type: functional; conditions: 30 µM; note: in the data most compounds retested in dose-response had high values
Sequence of Chromo domain-containing protein 1 (Saccharomyces cerevisiae (strain ATCC 204508 / S288c) (Baker's yeast)) (P32657 whole entry, the tested form may be a part): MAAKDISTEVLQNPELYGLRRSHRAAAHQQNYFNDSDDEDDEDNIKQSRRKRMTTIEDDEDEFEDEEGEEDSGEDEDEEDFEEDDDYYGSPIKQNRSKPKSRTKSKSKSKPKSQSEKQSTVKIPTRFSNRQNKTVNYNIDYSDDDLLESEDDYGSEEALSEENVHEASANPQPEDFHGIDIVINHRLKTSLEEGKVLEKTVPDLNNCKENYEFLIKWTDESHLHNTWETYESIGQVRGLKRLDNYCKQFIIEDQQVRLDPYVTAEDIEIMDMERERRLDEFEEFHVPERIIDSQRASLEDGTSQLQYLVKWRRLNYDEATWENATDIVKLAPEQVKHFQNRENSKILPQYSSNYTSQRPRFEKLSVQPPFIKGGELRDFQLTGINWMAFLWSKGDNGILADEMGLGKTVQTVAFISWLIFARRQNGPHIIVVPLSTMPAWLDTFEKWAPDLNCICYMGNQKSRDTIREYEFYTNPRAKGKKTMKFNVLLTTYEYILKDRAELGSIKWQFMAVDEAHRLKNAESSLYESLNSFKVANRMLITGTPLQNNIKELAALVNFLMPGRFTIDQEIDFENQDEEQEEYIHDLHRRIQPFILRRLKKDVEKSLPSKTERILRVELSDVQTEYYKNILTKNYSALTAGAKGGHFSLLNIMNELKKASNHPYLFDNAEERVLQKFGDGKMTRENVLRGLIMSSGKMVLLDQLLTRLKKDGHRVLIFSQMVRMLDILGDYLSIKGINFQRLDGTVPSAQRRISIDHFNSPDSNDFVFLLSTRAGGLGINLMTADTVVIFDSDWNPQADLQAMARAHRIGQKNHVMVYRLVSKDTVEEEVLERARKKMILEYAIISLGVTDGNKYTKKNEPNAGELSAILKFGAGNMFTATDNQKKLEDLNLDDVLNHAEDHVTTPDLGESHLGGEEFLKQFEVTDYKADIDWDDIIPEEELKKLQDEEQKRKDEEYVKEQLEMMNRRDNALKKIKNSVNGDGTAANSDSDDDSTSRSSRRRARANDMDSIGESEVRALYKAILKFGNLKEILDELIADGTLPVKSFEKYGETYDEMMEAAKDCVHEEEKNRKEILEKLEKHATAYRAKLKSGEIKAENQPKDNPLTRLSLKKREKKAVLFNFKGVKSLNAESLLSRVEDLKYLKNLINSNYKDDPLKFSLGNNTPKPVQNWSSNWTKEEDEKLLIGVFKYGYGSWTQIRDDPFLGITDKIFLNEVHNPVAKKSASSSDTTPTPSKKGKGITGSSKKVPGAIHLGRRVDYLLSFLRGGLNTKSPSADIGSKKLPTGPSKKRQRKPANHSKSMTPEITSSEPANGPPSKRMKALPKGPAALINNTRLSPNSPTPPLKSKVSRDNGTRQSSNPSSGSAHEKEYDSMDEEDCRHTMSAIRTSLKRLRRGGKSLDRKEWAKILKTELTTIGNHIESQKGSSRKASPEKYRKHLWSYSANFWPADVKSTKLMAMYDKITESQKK

Sequence of Protein translocase subunit SecA (Escherichia coli (strain K12)) (P10408 whole entry): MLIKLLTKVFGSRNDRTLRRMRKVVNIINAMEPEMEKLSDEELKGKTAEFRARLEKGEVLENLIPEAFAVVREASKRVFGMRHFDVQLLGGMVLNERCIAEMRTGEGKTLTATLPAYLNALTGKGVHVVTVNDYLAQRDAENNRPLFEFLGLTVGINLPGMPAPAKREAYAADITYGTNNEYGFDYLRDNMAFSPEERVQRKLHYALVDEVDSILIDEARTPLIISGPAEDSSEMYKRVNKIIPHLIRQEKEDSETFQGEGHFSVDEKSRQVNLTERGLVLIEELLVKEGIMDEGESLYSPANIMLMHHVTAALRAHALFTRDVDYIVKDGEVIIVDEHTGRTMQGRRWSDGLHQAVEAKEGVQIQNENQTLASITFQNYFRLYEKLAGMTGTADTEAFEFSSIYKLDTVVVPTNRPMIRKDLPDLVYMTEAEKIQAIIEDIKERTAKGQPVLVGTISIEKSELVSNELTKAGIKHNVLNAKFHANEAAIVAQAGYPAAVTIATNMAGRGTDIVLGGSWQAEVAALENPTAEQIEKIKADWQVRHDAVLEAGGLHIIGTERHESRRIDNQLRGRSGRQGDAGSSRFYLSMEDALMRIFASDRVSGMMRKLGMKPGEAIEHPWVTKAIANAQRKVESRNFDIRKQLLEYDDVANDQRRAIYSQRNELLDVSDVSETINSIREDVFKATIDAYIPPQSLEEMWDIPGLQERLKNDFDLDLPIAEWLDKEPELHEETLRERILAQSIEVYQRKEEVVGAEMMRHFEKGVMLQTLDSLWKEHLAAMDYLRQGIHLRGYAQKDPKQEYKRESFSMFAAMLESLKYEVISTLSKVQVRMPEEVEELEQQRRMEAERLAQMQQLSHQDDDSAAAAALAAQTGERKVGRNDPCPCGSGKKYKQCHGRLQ

SMILES: COc1ccc2c(ccn2CCN)c1
- Percent Effect [1]: -4.08%
- Percent Effect [2]: -49.3%
- Percent Effect [3]: -3.77%
- Percent Effect [4]: -2.79%
- Percent Effect [5]: 5.94%
- Percent Effect [6]: -0.982%
- Percent Effect [7]: 0.176%
- Percent Effect [8]: 6.65%
- Percent Effect [9]: 19%
- Percent Effect [10]: -17.9%
- Percent Effect [11]: 7.41%
- Percent Effect [12]: 10.3%
- Percent Effect [13]: -4.41%

SMILES: COc1ccc(C2SCC(=O)Nc3ccsc32)cc1 (configuration not stated)
- Percent Effect [1]: -5.35%
- Percent Effect [2]: -12%
- Percent Effect [3]: 4.36%
- Percent Effect [4]: 29%
- Percent Effect [5]: 5.11%
- Percent Effect [6]: -5.5%
- Percent Effect [7]: 1.94%
- Percent Effect [8]: 13.9%
- Percent Effect [9]: 30.7%
- Percent Effect [10]: -15.2%
- Percent Effect [11]: 10.6%
- Percent Effect [12]: 2.56%
- Percent Effect [13]: 11.2%

SMILES: Cc1ccccc1CC(C)NCc1c(C)nn(C)c1N1CCOCC1 (configuration not stated)
- Percent Effect [1]: -3.17%
- Percent Effect [2]: -1.39%
- Percent Effect [3]: -4.34%
- Percent Effect [4]: -1.27%
- Percent Effect [5]: -1.05%
- Percent Effect [6]: 5.93%
- Percent Effect [7]: -2.21%
- Percent Effect [8]: 2.46%
- Percent Effect [9]: -20.6%
- Percent Effect [10]: 16.3%
- Percent Effect [11]: 3.16%
- Percent Effect [12]: 2.56%
- Percent Effect [13]: 102%

SMILES: O=C1CSC(c2ccsc2)c2sccc2N1 (configuration not stated)
- Percent Effect [1]: -4.83%
- Percent Effect [2]: -57.3%
- Percent Effect [3]: 4.27%
- Percent Effect [4]: 7.24%
- Percent Effect [5]: 10.3%
- Percent Effect [6]: -3.34%
- Percent Effect [7]: -4.4%
- Percent Effect [8]: 7.21%
- Percent Effect [9]: 6.1%
- Percent Effect [10]: 5.43%
- Percent Effect [11]: -1.06%
- Percent Effect [12]: -2.56%
- Percent Effect [13]: 106%

SMILES: Cn1cc(CN2CC[C@H]3CO[C@H](CNc4ncccn4)[C@H]3C2)cn1
- Percent Effect [1]: -1.24%
- Percent Effect [2]: 13.3%
- Percent Effect [3]: -0.0582%
- Percent Effect [4]: 1.6%
- Percent Effect [5]: -7.11%
- Percent Effect [6]: 5.02%
- Percent Effect [7]: -57.2%
- Percent Effect [8]: 9.4%
- Percent Effect [9]: 3.12%
- Percent Effect [10]: -32.2%
- Percent Effect [11]: 7.29%
- Percent Effect [12]: 22.5%
- Percent Effect [13]: -6.99%

SMILES: CN(Cc1cncnc1)[C@H]1CN(CC2CC2)[C@@H]2CCCO[C@@H]21
- Percent Effect [1]: -2.97%
- Percent Effect [2]: 10.7%
- Percent Effect [3]: 3.35%
- Percent Effect [4]: -6.16%
- Percent Effect [5]: 2.33%
- Percent Effect [6]: 4.44%
- Percent Effect [7]: -51.8%
- Percent Effect [8]: 11.6%
- Percent Effect [9]: -0.287%
- Percent Effect [10]: -9.01%
- Percent Effect [11]: 5.21%
- Percent Effect [12]: 2.5%
- Percent Effect [13]: -8.19%

SMILES: CN(CCc1ccc(F)cc1)Cc1nc2c(cnn2C)c(=O)[nH]1
- Percent Effect [1]: -6.94%
- Percent Effect [2]: 21.1%
- Percent Effect [3]: -1.46%
- Percent Effect [4]: -5.8%
- Percent Effect [5]: 1.02%
- Percent Effect [6]: 2.33%
- Percent Effect [7]: -6.47%
- Percent Effect [8]: 14.5%
- Percent Effect [9]: 2.88%
- Percent Effect [10]: 14.7%
- Percent Effect [11]: 10.3%
- Percent Effect [12]: 23.5%
- Percent Effect [13]: -6.22%

SMILES: Cc1nc(N(C)C)nc2c1COCC21CCN(CC2CC2)C1 (configuration not stated)
- Percent Effect [1]: -3.83%
- Percent Effect [2]: -8.11%
- Percent Effect [3]: 3.96%
- Percent Effect [4]: -0.232%
- Percent Effect [5]: 1.53%
- Percent Effect [6]: -5.86%
- Percent Effect [7]: 1.25%
- Percent Effect [8]: 7.18%
- Percent Effect [9]: 4.17%
- Percent Effect [10]: -14.2%
- Percent Effect [11]: 6.93%
- Percent Effect [12]: 6.1%
- Percent Effect [13]: -5.03%

SMILES: O=C(Cc1ccccn1)N1CCN2C[C@H](Oc3cccc(F)c3)C[C@H]2C1
- Percent Effect [1]: -3.38%
- Percent Effect [2]: 0%
- Percent Effect [3]: 9.34%
- Percent Effect [4]: 1.39%
- Percent Effect [5]: -4.03%
- Percent Effect [6]: 1.07%
- Percent Effect [7]: -1.59%
- Percent Effect [8]: 1.84%
- Percent Effect [9]: 18.6%
- Percent Effect [10]: -10.5%
- Percent Effect [11]: -2.16%
- Percent Effect [12]: -5.13%
- Percent Effect [13]: -1.68%
